Experimental data published in PubChem BioAssay (NCI).
This is part of a sample that, as a whole, favours compounds with a hit. Of some 79,000 tested, about 15% had one in any assay. Unmarked numbers belong to inactive results. Active and inactive are the calls of the source. No stated cut-off is given here; in the data, active means growth inhibition above about 70%; inactive means the rest.

Experiment: NCI Yeast Anticancer Drug Screen. Data for the bub3 strain (AID 167)
Details: S. cerevisiae bub3 mutant strain, at 50.0 µM, active compounds read high
In short: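 In this screen, a yeast mutant lacking normal mitotic checkpoint function is challenged with compound. Relative growth versus vehicle gives the inhibition value.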

Row | Compound | growth inhibition
1 | Cn1c(=O)c2c(nc3sc4c(n32)C(=O)c2c(O)ccc(O)c2C4=O)n(C)c1=O | 41%
2 | CCOC(=O)C1=C(Nc2ccc(Cl)cc2Cl)OC/C1=N\NS(=O)(=O)c1ccc(C)cc1 | -2.45%
3 | NC(=O)C12CC3CC(CC(Br)(C3)C1)C2 | 2.5%
4 | CON(C)CCOC(=O)c1ccc([N+](=O)[O-])cc1 | 3.95%
5 | COc1cc(NCC2COc3c(ccc(OC)c3OC)C2=O)c([N+](=O)[O-])cc1OC (stereo not given) | -5.3%
6 | CCCCCCCSc1nc2ccc(N=Cc3ccccc3O)cc2s1 | -0.9%
7 | CCCOC(=O)C(O)Cc1ccccc1 (stereo not given) | -11.1%
8 | O=C(CSc1nnc(Cc2ccccc2)o1)Nc1cccc([N+](=O)[O-])c1 | -8.4%
9 | CN(C)c1ccc(C(c2cc3c(cc2O)OCO3)N2CCN(C(c3ccc(N(C)C)cc3)c3cc4c(cc3O)OCO4)CC2)cc1 (stereo not given) | 13.8%
10 | CC(C)(C)NC(=O)Oc1ccc(-c2ccccc2)cc1Cl | 99.3% (active)
11 | O=C(N/N=C/c1ccc(Cl)cc1Cl)c1ccccc1 | -8.65%
12 | O=C(O)C1CCCC2C(O)CCC(O)C12 (stereo not given) | -7.2%
13 | C[n+]1ccc(/C=C/c2c[nH]c3ccccc23)cc1 | 5.1%
14 | CC(C)(C)[N+](=O)[O-] | 1.4%
15 | CCOc1c(N=Nc2ccc(Cl)cc2)c(C)nn1C(N)=S | 36.4%
16 | O=C(Nc1cccc2ccccc12)Oc1cccc2cccnc12 | 98.5% (active)
17 | Cc1ccc(C)c(NC(=O)c2ccc([N+](=O)[O-])cc2)c1 | 16.4%
18 | C=CCCC1CC(OCC)OC(CCC=C)O1 (stereo not given) | -6.3%
19 | O=c1oc(=O)c2ccccc2c2ccccc12 | -3.75%
20 | Fc1ccc(C(Nc2nncs2)Nc2nncs2)c(F)c1 | -35.8%

Row | Compound | growth inhibition
21 | Cc1cccc[n+]1CC(=O)c1ccc(Cl)cc1 | -4%
22 | CCC(C)(CCC(C)C)c1ccncc1 (stereo not given) | -0.75%
23 | CCn1c2ccccc2c2ccc(N=Nc3ccccc3)cc21 | 22.8%
24 | CC(C)CCC(C)(C)COC(=O)c1ccc([N+](=O)[O-])cc1 (tested in a mixture with another compound) | 2.15%
25 | O=C(O)CCCCCN1C(=O)c2cccc([N+](=O)[O-])c2C1=O | 12.3%
26 | CC(OP(=O)(O)O)C(N)C(=O)O (stereo not given) | -19.9%
27 | O=C(Nc1ccc(C(F)(F)F)cc1[N+](=O)[O-])C(=O)C1NC(=S)NC1=O (stereo not given) | 7.35%
28 | Cc1ccc(S(=O)(=O)ON2C(=O)c3cccc4cc([N+](=O)[O-])cc(c34)C2=O)cc1 | -12.2%
29 | COc1ccc(NC(=O)CC#N)cc1 | -3.25%
30 | Clc1ccccc1C1OCCCO1 | -8.1%
31 | COc1cc(Nc2nc3ccccc3nc2-c2cccs2)cc(OC)c1OC | 26.1%
32 | CCS(=O)CCO (stereo not given) | 10.8%
33 | NC(N)=NS(=O)(=O)c1ccc(NC(=O)c2ccc(Cl)c3c(Nc4ccc(S(=O)(=O)N=C(N)N)cc4)c4ccccc4nc23)cc1 | 10.2%
34 | O=S1(=O)C=CC(N/N=C/c2cc(Cl)cc(Cl)c2)=C1 | 26.9%
35 | O=C(OCCN1CCOCC1)C1C[C@@H](O)CN1C(=O)c1ccc2c(c1)OCO2 (stereo not given in full) | -14.2%
36 | CCC(CC)=NNc1ccc([N+](=O)[O-])cc1[N+](=O)[O-] | 0.75%
37 | CCCCCCCCCCCCCCCO | -7.25%
38 | COc1cccc(N=Cc2ccc(C=Nc3cccc(OC)c3)cc2)c1 | 27.7%
39 | CCCNCc1cccc2ccnc(C)c12 | 15.9%
40 | O=C1CCc2cc3c(cc21)CC1(Cc2cc4c(cc2C1)CCCC4)C3 | 17.2%

Experiment: NCI Yeast Anticancer Drug Screen. Data for the mlh1 rad18 strain (AID 175)
Details: S. cerevisiae mlh1 rad18 strain growth inhibition; at 50.0 µM; active compounds read high
In short: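 Vehicle-treated cultures served as the reference for growth inhibition in a yeast strain carrying DNA damage repair alterations exposed to each compound.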

Row | Compound | growth inhibition
41 | Cn1c(=O)c2c(nc3sc4c(n32)C(=O)c2c(O)ccc(O)c2C4=O)n(C)c1=O | -7.2%
42 | CCOC(=O)C1=C(Nc2ccc(Cl)cc2Cl)OC/C1=N\NS(=O)(=O)c1ccc(C)cc1 | 3.3%
43 | NC(=O)C12CC3CC(CC(Br)(C3)C1)C2 | -7.1%
44 | CON(C)CCOC(=O)c1ccc([N+](=O)[O-])cc1 | 27.2%
45 | COc1cc(NCC2COc3c(ccc(OC)c3OC)C2=O)c([N+](=O)[O-])cc1OC (stereo not given) | 21.4%
46 | CCCCCCCSc1nc2ccc(N=Cc3ccccc3O)cc2s1 | -24.4%
47 | CCCOC(=O)C(O)Cc1ccccc1 (stereo not given) | -34.3%
48 | O=C(CSc1nnc(Cc2ccccc2)o1)Nc1cccc([N+](=O)[O-])c1 | -17%
49 | CN(C)c1ccc(C(c2cc3c(cc2O)OCO3)N2CCN(C(c3ccc(N(C)C)cc3)c3cc4c(cc3O)OCO4)CC2)cc1 (stereo not given) | 36.5%
50 | CC(C)(C)NC(=O)Oc1ccc(-c2ccccc2)cc1Cl | 99.3% (active)
51 | O=C(N/N=C/c1ccc(Cl)cc1Cl)c1ccccc1 | -3.9%
52 | O=C(O)C1CCCC2C(O)CCC(O)C12 (stereo not given) | -34.1%
53 | C[n+]1ccc(/C=C/c2c[nH]c3ccccc23)cc1 | -8.3%
54 | CC(C)(C)[N+](=O)[O-] | 17.1%
55 | CCOc1c(N=Nc2ccc(Cl)cc2)c(C)nn1C(N)=S | 44.5%
56 | O=C(Nc1cccc2ccccc12)Oc1cccc2cccnc12 | 98% (active)
57 | Cc1ccc(C)c(NC(=O)c2ccc([N+](=O)[O-])cc2)c1 | 23.6%
58 | C=CCCC1CC(OCC)OC(CCC=C)O1 (stereo not given) | 13.8%
59 | O=c1oc(=O)c2ccccc2c2ccccc12 | -5.6%
60 | Fc1ccc(C(Nc2nncs2)Nc2nncs2)c(F)c1 | 9.7%

Row | Compound | growth inhibition
61 | Cc1cccc[n+]1CC(=O)c1ccc(Cl)cc1 | 3.65%
62 | CCC(C)(CCC(C)C)c1ccncc1 (stereo not given) | 3.05%
63 | CCn1c2ccccc2c2ccc(N=Nc3ccccc3)cc21 | 17.8%
64 | CC(C)CCC(C)(C)COC(=O)c1ccc([N+](=O)[O-])cc1 (tested in a mixture with another compound) | 29.3%
65 | O=C(O)CCCCCN1C(=O)c2cccc([N+](=O)[O-])c2C1=O | 12.7%
66 | CC(OP(=O)(O)O)C(N)C(=O)O (stereo not given) | -5.2%
67 | O=C(Nc1ccc(C(F)(F)F)cc1[N+](=O)[O-])C(=O)C1NC(=S)NC1=O (stereo not given) | 27.6%
68 | Cc1ccc(S(=O)(=O)ON2C(=O)c3cccc4cc([N+](=O)[O-])cc(c34)C2=O)cc1 | 8.65%
69 | COc1ccc(NC(=O)CC#N)cc1 | 3.75%
70 | Clc1ccccc1C1OCCCO1 | -6.1%
71 | COc1cc(Nc2nc3ccccc3nc2-c2cccs2)cc(OC)c1OC | 6%
72 | CCS(=O)CCO (stereo not given) | -14.2%
73 | NC(N)=NS(=O)(=O)c1ccc(NC(=O)c2ccc(Cl)c3c(Nc4ccc(S(=O)(=O)N=C(N)N)cc4)c4ccccc4nc23)cc1 | 29.1%
74 | O=S1(=O)C=CC(N/N=C/c2cc(Cl)cc(Cl)c2)=C1 | 26.6%
75 | O=C(OCCN1CCOCC1)C1C[C@@H](O)CN1C(=O)c1ccc2c(c1)OCO2 (stereo not given in full) | 6.25%
76 | CCC(CC)=NNc1ccc([N+](=O)[O-])cc1[N+](=O)[O-] | -9.85%
77 | CCCCCCCCCCCCCCCO | 8.4%
78 | COc1cccc(N=Cc2ccc(C=Nc3cccc(OC)c3)cc2)c1 | -12.4%
79 | CCCNCc1cccc2ccnc(C)c12 | 28.6%
80 | O=C1CCc2cc3c(cc21)CC1(Cc2cc4c(cc2C1)CCCC4)C3 | -20.3%
